In PubChem BioAssay:

Test: differential killing of epithelial or mesenchymal cells, primary screen, imaging, PC-3E GFP, TEM4-18 mCherry, co-culture (AID 1345086);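 further: cells exposed to compound for 72 h before imaging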
Settings: imaging cell counts, measured here: mesenchymal TEM4-18 mCherry cell survival, at 1 µM

Compound | normalised cell number
C=CC(C1=CC(=O)C=CC1=O)c1ccccc1 (configuration not stated) | 1
CC(CCC(=O)O)[C@H]1CCC2C3C[C@H](O)[C@@H]4C[C@H](O)CC[C@]4(C)C3CC[C@@]21C (some centres not stated) | 1.03
O=c1cc(-c2ccccc2O)oc2cc(O)ccc12 | 0.97
C/C1=C/CC(C)(C)/C=C/C/C(C)=C/CC1 | 1.01
S=c1ccss1 | 1.2
CC(=O)O[C@H]1C[C@@H](OC(C)=O)C(C)(C)C2C[C@@H](O)[C@]3(C)C(CC[C@@]4(C)[C@H](c5ccoc5)OC(=O)[C@H]5O[C@]543)[C@]21C (some centres not stated) | 0.86
CC(=O)Oc1cc(OC(C)=O)c2c(c1)O[C@H](c1ccc(OC(C)=O)c(OC(C)=O)c1)[C@@H](OC(C)=O)C2 | 0.84
CC1(C)C(=O)[C@@H]2C[C@@]3(O)C4=CC(=O)O[C@@H](c5ccoc5)[C@]4(C)CCC3C(C)(C2=O)[C@H]1CC(=O)O (some centres not stated) | 1.01
OC[C@H]1O[C@@H](O[C@H]2[C@H](O)[C@@H](O)[C@@H](O)O[C@@H]2CO)[C@H](O)[C@@H](O)[C@@H]1O | 1.04
CC(=O)OC/C=C(\C)CC/C=C(\C)CC/C=C(\C)CC/C=C(\C)CC/C=C(\C)CC/C=C(\C)CC/C=C(\C)CC/C=C(\C)CCC=C(C)C | 1.04
CC(=O)O[C@@H]1CC2C(C)(C)C(=O)C3OC3[C@]2(C)C2CC[C@@]3(C)[C@H](c4ccoc4)OC(=O)C4OC43[C@@]21C (some centres not stated) | 1.05
O=C(O)c1ccc2c(c1)OCO2 | 1.05
C=C[C@@]1(C)CC(=O)[C@@]2(O)[C@](C)(O1)[C@@H](O)[C@@H](O)C1C(C)(C)CC[C@H](O)[C@@]12C (some centres not stated) | 1.05
COc1ccc(-c2cc(=O)c3c(OC)c(OC)c(OC)cc3o2)cc1OC | 1.08
CC(=O)O[C@H]1C[C@@H](O)C(C)(C)C2C[C@@H](OC(C)=O)[C@]3(C)C(CC[C@@]4(C)[C@H](c5ccoc5)OC(=O)C5OC543)[C@]21C (some centres not stated) | 0.7
COc1ccc([C@H]2COc3c(ccc(O)c3OC)C2)c(OC)c1O | 0.9
CC1(C)C(=O)C=C[C@@]2(C)C1CC(=O)[C@]1(C)C2CC[C@@]2(C)[C@H](c3ccoc3)OC(=O)[C@H]3O[C@]321 (some centres not stated) | 1.21
COc1ccc(-c2cc(=O)c3c(O)c(OC)c(OC)c(OC)c3o2)cc1OC | 1.09
NC(Cc1ccc(F)cc1)C(=O)O (configuration not stated) | 0.84
O=c1cccc2ccc(O)c(O)c2c1O | 1.02
C#CCCCCCCCCCCCc1ccco1 | 0.98
COC1=CC(=O)C(O)=C/C1=C\C=C\c1ccccc1 | 1.06
